Each structure is given as a SMILES string. Inconclusive results are not listed. Where a call stands in place of a potency, no number is given. Activity calls are given as the source filed them. The call rests on the fitted dose curve; in most records, active means well fitted curve in the direction sought with a large enough effect in the repeat runs; inconclusive means weak or mixed curves; inactive means no such curve, though single readings can be large; an effect the other way counts as inactive or inconclusive.

The first assay in a line: qHTS RealTime-Glo MT Cell Viability Assay in HepG2 cells - 40 hour (AID 1224870). Further: nearly all actives have a fitted effect of over 50% in size. Further: potency means the concentration at half of the fitted maximal effect. The settings on record: RealTime-Glo luminescence; series mostly up to 76.8 µM. Put shortly: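 HepG2 cells (600/well) mixed with RealTime-Glo MT reagent, settled 5 h at 37 C/5% CO2 before compound addition. Nonlytic NanoLuc luminescence from viable-cell prosubstrate reduction read repeatedly during 40 h treatment at 37 C.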
For orientation: qHTS replaces the single test concentration by a dilution series.
Turning to `O=C(O)C[C@H](NC(=O)OCc1ccccc1)C(=O)O`, the Potency entry was “inactive”.
The same measure, in the same setting: with `CCCCCCCCCI` the figure was 25 µM (active); with `O=C=Nc1ccc(Cl)c(Cl)c1`, “inactive”.
Still for that read-out and setting: the entry for `O=C1C(=O)c2ccccc2C(O)=C1C1CCC(c2ccc(Cl)cc2)CC1` (stereo not given) is “inactive”; for `C[C@@H](O)[C@H]1C(=O)N2C(C(=O)O)=C([C@H]3CCCO3)S[C@H]12` it is “inactive”.
The same measure, in the same setting: with `c1ccc(C[n+]2cccc3ccccc32)cc1` the entry was “inactive”.
Regarding `CN(C)CCN1C(=O)c2ccccc2N(C)c2ccccc21`, the Potency entry is “inactive”.
On the same count and under the same terms, the entry for `CC(C)C=O` is “inactive”.
Consider `Cc1cscn1`, for which the Potency result was “inactive”.
Take `O=C(/C=C/c1ccccc1)OCCc1ccccc1`: the Potency entry was “inactive”.
Take `CC1(C)[C@H](C(=O)O)N2C(=O)C[C@H]2S1(=O)=O`: the Potency entry is “inactive”.
For the molecule `CC=C(Cl)Cl`, the Potency entry is “inactive”.
Regarding `COC(=O)[C@H]1[C@H]2C[C@@H]3c4[nH]c5cc(OC)ccc5c4CCN3C[C@H]2C[C@@H](OC(=O)/C=C/c2ccc(O)c(OC)c2)[C@@H]1OC`, the Potency entry was “inactive”.
Same read-out and setting: with `NCCNCCO` the entry was “inactive”; with `N#CCc1ccc(Cl)cc1Cl`, “inactive”.
Same read-out and setting: with `CCCCC(CC)CN` (stereo not given) the entry was “inactive”.
Still for that read-out and setting: with `CC(CN(C)C)C(C)(O)Cc1ccc(Cl)cc1` (stereo not given) the entry was “inactive”; with `C[C@@]12CCC[C@H]1[C@@H]1CC[C@H]3C[C@@H](O)CC[C@]3(C)[C@H]1CC2`, “inactive”; with `C[C@]1(Cn2ccnn2)[C@H](C(=O)O)N2C(=O)C[C@H]2S1(=O)=O`, “inactive”.
On to `Cc1ccccc1N=C(N)Nc1ccccc1C`, for which the Potency result was “inactive”.
On the same count and under the same terms, the entry for `O=C(O)c1ccc(OCCCOc2ccc(C(=O)O)cc2)cc1` is “inactive”; for `CC1(C)S[C@@H]2[C@H](NC(=O)C(c3ccccc3)S(=O)(=O)O)C(=O)N2[C@H]1C(=O)O` (stereo not given in full) it is “inactive”; for `NC(=O)c1ccncc1` it is “inactive”.
As for `CO[C@]1(NC(=O)CSC(F)F)C(=O)N2C(C(=O)O)=C(CSc3nnnn3CCO)CO[C@H]21`, the Potency result was “inactive”.
Still for that read-out and setting: with `CCCCN(CCN(CCCC)C(=O)N1CCOCC1)C(=O)N1CCOCC1` the entry was “inactive”; with `O=C1CCCCCCCCCCOCCCCO1`, “inactive”.
Regarding `CCCCCC[C@@H](O)C/C=C\CCCCCCCC(=O)OCC(O)CO` (stereo not given in full), the Potency result was “inactive”.
Turning to `Cc1c(C)c2c(c(C)c1OC(=O)CCC(=O)OCCO)CC[C@@](C)(CCC[C@H](C)CCC[C@H](C)CCCC(C)C)O2`, the Potency entry is “inactive”.
On to `O=C(Cn1ccnc1[N+](=O)[O-])NCCO`, for which the Potency entry is “inactive”.
For `Cc1ccccc1S`, the Potency entry is “inactive”.
For `C=C1CCC2CC1C2(C)C` (stereo not given), the Potency entry was “inactive”.
The same measure, in the same setting: with `Cc1ccc(C(C)(C)O)cc1` the entry was “inactive”; with `CCCCCCCC/C=C\CCCCCCCCO`, “inactive”.

A further assay in a line: A CellTox Green Cytotoxicity Assay to monitor cytotoxicity in HEK293 cells - 40 hour (AID 1224871). Further: nearly all actives have a fitted effect of over 45% in size. Further: potency means the concentration at half of the fitted maximal effect. The note with it: CellTox Green fluorescence; series mostly up to 76.8 µM. Put shortly:
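Nonlytic real-time cytotoxicity: HEK293 + CellTox Green reagent plated, 5 h preincubation, pintool compound addition (23 nL in DMSO), 37 C for 40 h, fluorescence measured at successive time points.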
Take `O=C(O)C[C@H](NC(=O)OCc1ccccc1)C(=O)O`: the Potency result was “inactive”.
On the same count and under the same terms, with `CCCCCCCCCI` the entry was “inactive”.
On the same count and under the same terms, with `O=C=Nc1ccc(Cl)c(Cl)c1` the entry was “inactive”; with `C[C@@H](O)[C@H]1C(=O)N2C(C(=O)O)=C([C@H]3CCCO3)S[C@H]12`, “inactive”; with `c1ccc(C[n+]2cccc3ccccc32)cc1`, “inactive”.
On the same count and under the same terms, with `CN(C)CCN1C(=O)c2ccccc2N(C)c2ccccc21` the entry was “inactive”.
Consider `CC(C)C=O`, for which the Potency result is “inactive”.
The same measure, in the same setting: the entry for `CCC1(CO)COCOC1` is “inactive”.
Still for that read-out and setting: with `Cc1cscn1` the entry was “inactive”; with `C[C@H]1C[C@H](O)c2ccsc2S1(=O)=O`, “inactive”; with `O=C(/C=C/c1ccccc1)OCCc1ccccc1`, “inactive”.
On the same count and under the same terms, with `CC1(C)[C@H](C(=O)O)N2C(=O)C[C@H]2S1(=O)=O` the entry was “inactive”.
In the case of `CC=C(Cl)Cl`, the Potency entry is “inactive”.
On the same count and under the same terms, the entry for `N#CCc1ccc(Cl)cc1Cl` is “inactive”.
Same read-out and setting: with `CCCCC(CC)CN` (stereo not given) the entry was “inactive”; with `C[C@@]12CCC[C@H]1[C@@H]1CC[C@H]3C[C@@H](O)CC[C@]3(C)[C@H]1CC2`, “inactive”; with `C[C@]1(Cn2ccnn2)[C@H](C(=O)O)N2C(=O)C[C@H]2S1(=O)=O`, “inactive”.
The same measure, in the same setting: with `Cc1ccccc1N=C(N)Nc1ccccc1C` the entry was “inactive”.
For the molecule `CC1(C)S[C@@H]2[C@H](NC(=O)C(c3ccccc3)S(=O)(=O)O)C(=O)N2[C@H]1C(=O)O` (stereo not given in full), the Potency result was “inactive”.
As to `NC(=O)c1ccncc1`, the Potency result is “inactive”.
For the molecule `CO[C@]1(NC(=O)CSC(F)F)C(=O)N2C(C(=O)O)=C(CSc3nnnn3CCO)CO[C@H]21`, the Potency result was “inactive”.
Same read-out and setting: the entry for `CCCCN(CCN(CCCC)C(=O)N1CCOCC1)C(=O)N1CCOCC1` is “inactive”; for `O=C1CCCCCCCCCCOCCCCO1` it is 49 µM (active).
Same read-out and setting: the entry for `C=C(C)C(=O)OCCOCCOC(=O)C(=C)C` is “inactive”; for `COC(=O)C1=C(C)NC(C)=C(C(=O)O[C@@H]2CCCN(Cc3ccccc3)C2)[C@@H]1c1cccc([N+](=O)[O-])c1` it is “inactive”; for `CCCCCC[C@@H](O)C/C=C\CCCCCCCC(=O)OCC(O)CO` (stereo not given in full) it is “inactive”.
Still for that read-out and setting: the entry for `O=C(Cn1ccnc1[N+](=O)[O-])NCCO` is “inactive”; for `Cc1ccccc1S` it is “inactive”; for `CC[N+](CC)(CCNC(=O)C(=O)NCC[N+](CC)(CC)Cc1ccccc1Cl)Cc1ccccc1Cl` it is “inactive”.
Turning to `C=C1CCC2CC1C2(C)C` (stereo not given), the Potency entry is “inactive”.
Same read-out and setting: with `CCCCCCC(C)(C)C(=O)O` the entry was “inactive”; with `Cc1ccc(C(C)(C)O)cc1`, “inactive”.
Same read-out and setting: with `CCCCCC#CC(=O)OC` the entry was “inactive”; with `CCCCCCCC/C=C\CCCCCCCCO`, “inactive”.

A short description of another assay: qHTS RealTime-Glo MT Cell Viability Assay in HEK293 cells - 16 hour (AID 1224872). Further: top concentration of the series differs between compounds; nearly all actives have a fitted effect of over 50% in size. The note with it: RealTime-Glo luminescence; series mostly up to 76.8 µM. Put shortly: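 Tox21 10K qHTS, HEK293, 600 cells/well, RealTime-Glo reagent co-dispensed with cells; 5 h preincubation, compound by pintool, 37 C, luminescence at 0–40 h.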
`O=C(O)C[C@H](NC(=O)OCc1ccccc1)C(=O)O`: the Potency result was “inactive”.
For the molecule `CCCCCCCCCI`, the Potency entry is “inactive”.
Same read-out and setting: with `O=C=Nc1ccc(Cl)c(Cl)c1` the entry was “inactive”; with `O=C1C(=O)c2ccccc2C(O)=C1C1CCC(c2ccc(Cl)cc2)CC1` (stereo not given), “inactive”.
The same measure, in the same setting: the entry for `C[C@@H](O)[C@H]1C(=O)N2C(C(=O)O)=C([C@H]3CCCO3)S[C@H]12` is “inactive”; for `c1ccc(C[n+]2cccc3ccccc32)cc1` it is “inactive”.
Still for that read-out and setting: the entry for `CN(C)CCN1C(=O)c2ccccc2N(C)c2ccccc21` is “inactive”; for `CC(C)C=O` it is “inactive”; for `CCC1(CO)COCOC1` it is “inactive”.
In the case of `Cc1cscn1`, the Potency result is “inactive”.
Still for that read-out and setting: with `C[C@H]1C[C@H](O)c2ccsc2S1(=O)=O` the entry was “inactive”; with `O=C(/C=C/c1ccccc1)OCCc1ccccc1`, “inactive”; with `CC1(C)[C@H](C(=O)O)N2C(=O)C[C@H]2S1(=O)=O`, “inactive”.
Same read-out and setting: the entry for `CC=C(Cl)Cl` is “inactive”.
For the molecule `NCCNCCO`, the Potency result is “inactive”.
Same read-out and setting: with `N#CCc1ccc(Cl)cc1Cl` the entry was “inactive”; with `CCCCC(CC)CN` (stereo not given), “inactive”; with `CC(CN(C)C)C(C)(O)Cc1ccc(Cl)cc1` (stereo not given), “inactive”.
On the same count and under the same terms, the entry for `C[C@@]12CCC[C@H]1[C@@H]1CC[C@H]3C[C@@H](O)CC[C@]3(C)[C@H]1CC2` is “inactive”.
On to `C[C@]1(Cn2ccnn2)[C@H](C(=O)O)N2C(=O)C[C@H]2S1(=O)=O`, for which the Potency entry was “inactive”.
In the case of `Cc1ccccc1N=C(N)Nc1ccccc1C`, the Potency entry is “inactive”.
The same measure, in the same setting: the entry for `O=C(O)c1ccc(OCCCOc2ccc(C(=O)O)cc2)cc1` is “inactive”; for `CC1(C)S[C@@H]2[C@H](NC(=O)C(c3ccccc3)S(=O)(=O)O)C(=O)N2[C@H]1C(=O)O` (stereo not given in full) it is “inactive”.
On the same count and under the same terms, the entry for `NC(=O)c1ccncc1` is “inactive”; for `CO[C@]1(NC(=O)CSC(F)F)C(=O)N2C(C(=O)O)=C(CSc3nnnn3CCO)CO[C@H]21` it is “inactive”; for `CCCCN(CCN(CCCC)C(=O)N1CCOCC1)C(=O)N1CCOCC1` it is “inactive”.
Same read-out and setting: with `O=C1CCCCCCCCCCOCCCCO1` the entry was “inactive”.
As for `C=C(C)C(=O)OCCOCCOC(=O)C(=C)C`, the Potency entry was “inactive”.
The same measure, in the same setting: the entry for `CCCCCC[C@@H](O)C/C=C\CCCCCCCC(=O)OCC(O)CO` (stereo not given in full) is “inactive”; for `Cc1c(C)c2c(c(C)c1OC(=O)CCC(=O)OCCO)CC[C@@](C)(CCC[C@H](C)CCC[C@H](C)CCCC(C)C)O2` it is “inactive”.
Same read-out and setting: with `O=C(Cn1ccnc1[N+](=O)[O-])NCCO` the entry was “inactive”; with `Cc1ccccc1S`, “inactive”.
Take `CC[N+](CC)(CCNC(=O)C(=O)NCC[N+](CC)(CC)Cc1ccccc1Cl)Cc1ccccc1Cl`: the Potency entry was “inactive”.
On the same count and under the same terms, the entry for `C=C1CCC2CC1C2(C)C` (stereo not given) is “inactive”.
Same read-out and setting: the entry for `CCCCCCC(C)(C)C(=O)O` is “inactive”; for `Cc1ccc(C(C)(C)O)cc1` it is “inactive”; for `CCCCCC#CC(=O)OC` it is “inactive”.
The same measure, in the same setting: the entry for `CCCCCCCC/C=C\CCCCCCCCO` is “inactive”.

Source of the values: PubChem BioAssay (Tox21).
